“And” between values parts separate entries of the source, which are not always exact repeats. Identical values can stand only once. The source made the active and inactive calls.
Legend:
[1] = tested on: Plasmodium falciparum Sir2 (PF13_0152, Sir2A); test: pfSir2 binders on small-molecule microarrays, primary screen, biochemical, small-molecule microarray, 635 nm fluorescence (AID 1098); conditions: small-molecule microarray binding, fluorescence 635 nm; higher = more signal;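 note: score merges spot fluorescence intensity with its signal-to-noise ratio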
[2] = small-molecule microarray binders of probe aDKK1, primary screen, biochemical, biotinylated probe, 635/667 nm fluorescence (AID 1099); conditions: higher = more signal;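 note: score merges 667nm spot fluorescence with signal to noise across triplicate slides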
[3] = small-molecule microarray binders of probe aCHRDL2, primary screen, biochemical, biotinylated probe, 635/667 nm fluorescence (AID 1100); conditions: higher = more signal
[4] = splicing luciferase reporter signal modulators, primary screen, spliceosome inhibition project, cell-based, HEK293, splice +/- reporter (AID 1101); conditions: luminescence, 24 h, higher = more signal, called active from +8 up or from −8 down;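 note: HEK293 cells carrying a splicing-competent luciferase reporter gene; test concentration not given here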
[5] = target: Fibroblast growth factor 10 (Homo sapiens) (UniProt O15520); test: FGF10 binders on small-molecule microarrays, primary screen, biochemical, small-molecule microarray, 635 nm fluorescence (AID 1102); conditions: FGF10 binding, fluorescence 635 nm, higher = more signal
Chain of Fibroblast growth factor 10 (Homo sapiens) (O15520 whole entry, looked up): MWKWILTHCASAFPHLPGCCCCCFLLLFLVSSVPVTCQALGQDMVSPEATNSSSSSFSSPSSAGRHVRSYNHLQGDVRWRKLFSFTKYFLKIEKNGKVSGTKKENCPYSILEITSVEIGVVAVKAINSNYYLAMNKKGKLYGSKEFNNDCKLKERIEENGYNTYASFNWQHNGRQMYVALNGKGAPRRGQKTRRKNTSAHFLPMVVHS

[6] = tested on: glycogen synthase kinase-3 (GSK3A per assay name; protocol says GSK3B); test: GSK3 binders on small-molecule microarrays, primary screen, biochemical, small-molecule microarray, 635 nm fluorescence, GSK3A (AID 1103); conditions: small-molecule microarray binding, fluorescence 635 nm; higher = more signal; note: the record names both GSK3A and GSK3B
[7] = target: Epidermal growth factor receptor (Homo sapiens) (UniProt P00533); test: EGFR binders on small-molecule microarrays, primary screen, biochemical, small-molecule microarray, 635 nm fluorescence (AID 1104); conditions: EGFR binding, higher = more signal;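 note: score merges 667 nm emission intensity with spot signal to noise over triplicate slides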
Chain of Epidermal growth factor receptor (Homo sapiens) (P00533 whole entry, looked up): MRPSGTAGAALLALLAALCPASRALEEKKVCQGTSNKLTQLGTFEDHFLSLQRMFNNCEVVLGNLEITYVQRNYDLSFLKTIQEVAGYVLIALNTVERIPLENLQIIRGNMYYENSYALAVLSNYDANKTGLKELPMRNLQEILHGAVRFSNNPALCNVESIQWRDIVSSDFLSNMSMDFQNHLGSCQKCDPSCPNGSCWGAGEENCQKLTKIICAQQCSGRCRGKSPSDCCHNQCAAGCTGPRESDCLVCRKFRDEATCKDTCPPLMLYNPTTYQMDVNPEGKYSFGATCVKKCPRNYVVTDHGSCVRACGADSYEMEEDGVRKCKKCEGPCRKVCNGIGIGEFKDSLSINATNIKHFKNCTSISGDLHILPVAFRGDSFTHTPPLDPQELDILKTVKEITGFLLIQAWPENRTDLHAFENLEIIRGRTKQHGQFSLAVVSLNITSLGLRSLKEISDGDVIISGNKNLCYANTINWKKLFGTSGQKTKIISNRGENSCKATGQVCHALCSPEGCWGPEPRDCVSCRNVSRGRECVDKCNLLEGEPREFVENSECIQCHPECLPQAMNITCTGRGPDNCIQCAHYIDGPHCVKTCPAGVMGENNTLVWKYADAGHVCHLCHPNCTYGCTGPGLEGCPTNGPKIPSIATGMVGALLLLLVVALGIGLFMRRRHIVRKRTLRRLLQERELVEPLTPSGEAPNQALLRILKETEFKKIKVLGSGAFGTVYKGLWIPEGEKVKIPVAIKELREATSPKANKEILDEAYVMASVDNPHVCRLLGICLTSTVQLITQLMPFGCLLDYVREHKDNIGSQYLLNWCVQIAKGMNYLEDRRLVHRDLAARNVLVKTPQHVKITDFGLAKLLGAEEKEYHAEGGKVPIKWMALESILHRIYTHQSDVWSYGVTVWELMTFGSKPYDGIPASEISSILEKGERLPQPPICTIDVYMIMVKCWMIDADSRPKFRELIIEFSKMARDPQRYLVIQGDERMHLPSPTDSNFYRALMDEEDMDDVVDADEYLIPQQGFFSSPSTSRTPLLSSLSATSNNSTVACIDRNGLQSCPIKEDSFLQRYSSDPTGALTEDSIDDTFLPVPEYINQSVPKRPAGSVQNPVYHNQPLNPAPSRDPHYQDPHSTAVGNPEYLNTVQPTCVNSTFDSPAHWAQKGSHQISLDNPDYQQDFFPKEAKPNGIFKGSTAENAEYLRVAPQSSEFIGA

[8] = target: Follistatin-related protein 3 (Homo sapiens) (UniProt O95633); test: FSTL3 binders on small-molecule microarrays, primary screen, biochemical, small-molecule microarray, 635 nm fluorescence (AID 1105); conditions: FSTL3 binding, higher = more signal;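 note: score merges emission near 667 nm and signal to noise per printed spot across three slides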
Chain of Follistatin-related protein 3 (Homo sapiens) (O95633 whole entry, looked up): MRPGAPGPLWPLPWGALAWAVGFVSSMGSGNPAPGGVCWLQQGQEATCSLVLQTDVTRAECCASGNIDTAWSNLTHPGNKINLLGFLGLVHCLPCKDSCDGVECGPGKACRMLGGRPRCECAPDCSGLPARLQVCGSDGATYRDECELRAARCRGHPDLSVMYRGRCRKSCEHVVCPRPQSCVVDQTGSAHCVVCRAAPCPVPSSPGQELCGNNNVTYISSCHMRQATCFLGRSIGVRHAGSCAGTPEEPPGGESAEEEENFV

[9] = target: Dickkopf-related protein 1 (Homo sapiens) (UniProt O94907); test: DKK1 binders on small-molecule microarrays, primary screen, biochemical, small-molecule microarray, 635 nm fluorescence scan (AID 1106); conditions: DKK1 binding, higher = more signal;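 note: score merges emission near 667 nm with signal to noise over three replicate slides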
Chain of Dickkopf-related protein 1 (Homo sapiens) (O94907 whole entry, looked up): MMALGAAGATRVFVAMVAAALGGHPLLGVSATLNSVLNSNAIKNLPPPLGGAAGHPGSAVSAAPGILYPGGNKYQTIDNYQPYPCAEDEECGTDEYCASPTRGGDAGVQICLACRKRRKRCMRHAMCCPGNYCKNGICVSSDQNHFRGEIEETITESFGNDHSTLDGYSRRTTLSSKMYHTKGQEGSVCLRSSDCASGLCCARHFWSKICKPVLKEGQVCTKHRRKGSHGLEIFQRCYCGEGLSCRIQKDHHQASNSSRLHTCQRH

[10] = tested on: Inhibin beta A chain (activin A); test: INHBA (activin A) binders on microarrays, primary screen, biochemical, small-molecule microarray, 635 nm fluorescence scan (AID 1107); conditions: small-molecule microarray binding, higher = more signal;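 note: mouse activin A protein probed at 4.33 µg/mL on printed slides; score merges bound-protein fluorescence near 667 nm with spot signal-to-noise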
[11] = tested on: Human papillomavirus type 1a protein E7 (residues 44-93); test: HPV1a E7 fragment binders on microarrays, primary screen, biochemical, small-molecule microarray, residues 44-93, 635 nm fluorescence (AID 1108); conditions: small-molecule microarray binding, fluorescence 635 nm; higher = more signal;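 note: E7 fragment applied at 1 µg/mL in TBST for 1 h at 4 C; score combines spot fluorescence with its signal to noise ratio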
[12] = modulators of HCV replicon luciferase signal, primary screen, HCV replication inhibitor project, Huh7 cells, luciferase reporter (AID 1109); conditions: 48 h, higher = more signal;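 note: huh7 hepatoma cells harbouring a luciferase neomycin HCV replicon reporter; luciferase luminescence as measure of HCV replicon replication; test concentration not given here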
[13] = target: Left-right determination factor 2 (Homo sapiens) (UniProt O00292); test: LEFTY2 binders on small-molecule microarrays, primary screen, biochemical, small-molecule microarray, 635 nm fluorescence scan (AID 1110); conditions: LEFTY2 binding, higher = more signal
Chain of Left-right determination factor 2 (Homo sapiens) (O00292 whole entry, looked up): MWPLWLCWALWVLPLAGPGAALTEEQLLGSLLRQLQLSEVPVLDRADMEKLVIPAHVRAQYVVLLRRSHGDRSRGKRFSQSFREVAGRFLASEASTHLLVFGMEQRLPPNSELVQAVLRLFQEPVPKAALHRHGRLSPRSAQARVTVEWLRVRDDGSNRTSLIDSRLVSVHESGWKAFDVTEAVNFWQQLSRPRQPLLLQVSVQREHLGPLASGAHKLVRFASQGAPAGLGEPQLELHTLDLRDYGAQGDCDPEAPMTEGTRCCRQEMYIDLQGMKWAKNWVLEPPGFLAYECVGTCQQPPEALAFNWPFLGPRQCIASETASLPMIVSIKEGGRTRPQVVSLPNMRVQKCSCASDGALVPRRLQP

[14] = target: Calmodulin-1 (Homo sapiens) (UniProt P0DP23); test: CALM1 binders on microarrays, EGTA buffer, profiling panel, biochemical, small-molecule microarray, Cy5-labelled CALM1 (AID 1111); conditions: Cy5-CALM1 binding fluorescence, higher = more signal;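 note: labelled calmodulin applied in Tris saline Tween buffer holding calcium plus EGTA and DTT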
[15] = target: Calmodulin-1 (Homo sapiens) (UniProt P0DP23); test: calcium-bound CALM1 binders on microarrays, profiling panel, artefact control for SMM control-protein annotation, biochemical, small-molecule microarray, Cy5-labelled CALM1, plus calcium (AID 1112); conditions: Cy5-CALM1 binding fluorescence, higher = more signal;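 note: score merges spot fluorescence with signal to noise from triplicate slides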
[16] = small-molecule microarray binders of probe aWnt5a, primary screen, biochemical, biotinylated probe, 635/667 nm fluorescence (AID 1113); conditions: higher = more signal;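 note: score merges 667 nm fluorescence intensity with signal-to-noise per printed feature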
[17] = small-molecule microarray binders of probe aShh, primary screen, biochemical, biotinylated probe, 635/667 nm fluorescence (AID 1114); conditions: higher = more signal;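 note: probe is biotin-labelled aShh protein from a stem cell growth factor screen; measures binding of labelled protein to compounds printed on the slide; score merges feature fluorescence at 667 nm with signal-to-noise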
[18] = small-molecule microarray binders of probe aNog, primary screen, biochemical, biotinylated probe, 635/667 nm fluorescence (AID 1115); conditions: higher = more signal;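 note: probe is biotinylated aNog protein used at 0.15 µg/mL for 1 h at 4 C; z-score combines 667 nm fluorescence of each spot with its signal to noise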
[19] = target: Torsin-1A-interacting protein 1 (Homo sapiens) (UniProt Q5JTV8); test: LAP1 binders from COS7 cell lysate, primary screen, small-molecule microarray, 635/667 nm fluorescence (AID 1116); conditions: COS7-hLAP1 lysate binding, 635 nm fluorescence, higher = more signal
Chain of Torsin-1A-interacting protein 1 (Homo sapiens) (Q5JTV8 whole entry, looked up): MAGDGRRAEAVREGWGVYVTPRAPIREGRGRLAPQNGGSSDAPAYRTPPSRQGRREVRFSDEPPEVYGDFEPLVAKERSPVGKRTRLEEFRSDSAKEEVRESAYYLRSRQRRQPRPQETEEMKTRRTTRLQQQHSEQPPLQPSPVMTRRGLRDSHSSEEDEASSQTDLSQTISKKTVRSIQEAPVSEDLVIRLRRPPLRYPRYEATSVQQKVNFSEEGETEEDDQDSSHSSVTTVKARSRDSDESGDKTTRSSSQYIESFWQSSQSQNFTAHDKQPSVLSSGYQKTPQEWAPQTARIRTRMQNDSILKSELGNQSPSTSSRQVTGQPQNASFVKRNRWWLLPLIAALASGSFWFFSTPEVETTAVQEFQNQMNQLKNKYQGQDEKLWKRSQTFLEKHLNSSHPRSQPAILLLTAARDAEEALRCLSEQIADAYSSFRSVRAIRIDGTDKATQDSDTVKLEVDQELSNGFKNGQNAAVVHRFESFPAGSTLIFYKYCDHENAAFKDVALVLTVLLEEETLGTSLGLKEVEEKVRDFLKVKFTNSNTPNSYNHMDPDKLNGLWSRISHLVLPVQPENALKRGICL

[20] = target: Alpha-bungarotoxin (Bungarus multicinctus) (UniProt P60615); test: alpha-bungarotoxin binders on microarray, profiling panel, artefact control for SMM control protein annotation, biochemical, small-molecule microarray, Alexa647 label, 635/667 nm fluorescence (AID 1117); conditions: alpha-BTX-A647 binding fluorescence, higher = more signal
Chain of Alpha-bungarotoxin (Bungarus multicinctus) (P60615 whole entry, looked up): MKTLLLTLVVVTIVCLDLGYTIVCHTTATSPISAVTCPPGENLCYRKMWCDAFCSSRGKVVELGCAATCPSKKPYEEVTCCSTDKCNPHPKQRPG

Compound | composite z-score [1] | composite z-score [2] | composite z-score [3] | z-score [4] | composite z-score [5] | composite z-score [6] | composite z-score [7] | composite z-score [8] | composite z-score [9] | composite z-score [10] | composite z-score [11] | z-score [12] | composite z-score [13] | composite z-score [14] | composite z-score [15] | composite z-score [16] | composite z-score [17] | composite z-score [18] | composite z-score [19] | composite z-score [20]
CC(CO)N1C(=O)[C@@H]2C3C(=O)OCCC=C[C@H]3OC23C=CCN(CCN2CCOCC2)C(=O)[C@@H]13 (stereo not given in full) | 0.53 and 0.55 | -0.278 and 0.0598 | -0.389 and 0.466 | 0.388 (inactive) and -0.153 (inactive) | -0.131 and -0.0694 | -0.496 and 0.65 | -0.51 and -0.235 | -0.0214 and -0.166 | 0.0325 and -0.442 | 0.621 and 1.59 | -1.05 and 0.497 | -0.38 and -0.851 | -0.346 and 0.398 | -0.0612 and -0.561 | -0.75 and -1.03 | -0.0981 and -0.13 | 0.0278 and 0.214 | 0.199 and -0.0161 | -0.71 and 1.48 | -0.106 and -0.0808
CCCC[C@@H]1CN2[C@@H](CC[C@@H](C)[C@@H]2c2ccc(Br)cc2)C(=O)O1 | 0.469 and 0.883 | -0.13 and -0.277 | -0.455 and -0.254 | 0.33 (inactive) and 0.758 (inactive) | 0.979 and 0.906 | 0.521 and 0.0677 | 0.183 and -0.121 | 0.516 and 0.351 | 0.272 and 0.136 | 0.488 and -0.0019 | 1.27 and 1.07 | -1.44 and -0.195 | 0.379 and 0.292 | 0.0614 and 0.32 | -0.242 and -0.217 | -0.152 and -0.13 | 0.0756 and -0.0553 | -0.198 and 0.121 | 0.0865 and -0.0158 | 0.439 and 0.105
CCOC(=O)NN=C1C[C@@H](O)[C@@H](O)[C@@H]2[C@@H]3C(=O)N(Cc4ccccc4)C(=O)[C@@H]3CC[C@@H]12 | 0.454 | -0.287 | -0.655 | 0.477 (inactive) | 0.118 | 0.304 | 0.542 | 0.59 | 0.355 | -0.208 | -0.337 | -0.16 | 0.349 | -0.546 | -0.659 | 0.134 | -0.2 | -0.207 | 0.297 | -0.168
CC(CO)N1C(=O)[C@@H]2C3C(=O)OCCC=C[C@H]3OC23C=CCN(c2ccc(Cl)cc2)C(=O)[C@@H]13 (stereo not given in full) | 1.13 and 1.84 | -0.0514 and 0.0818 | 0.574 and 0.715 | 0.14 (inactive) and 0.899 (inactive) | -1.16 and 0.322 | -1.61 and -0.251 | -0.911 and -0.867 | -1.14 and -0.558 | -1.33 and -0.412 | 0.137 and 0.88 | -0.999 and 0.188 | -0.229 and -0.964 | -0.905 and -1.03 | 0.136 and 0.0733 | 1.09 and -0.66 | -0.0346 and -0.152 | -0.19 and -0.0035 | 0.0473 and 0.61 | -0.236 and 1.7 | 0.0882 and -0.198
CCN1C(=O)[C@H]2[C@H]3[C@H](O)[C@H](O)CC(=NOC[C@@H](O)COCc4ccco4)[C@@H]3CC[C@H]2C1=O | 0.449 and 1.11 | 0.439 and -0.572 | -1.3 and -1.1 | 0.259 (inactive) and 0.403 (inactive) | -0.397 and 0.588 | 0.823 and -0.198 | 1.28 and 0.0979 | 1.21 and -0.333 | 1.56 and 0.836 | 0.666 and -0.0006 | -1.08 and -1.63 | 0.0085 and 1.42 | 1.32 and 0.764 | -1.05 and -0.872 | -1.72 and -1.74 | -0.0721 and -0.232 | -0.145 and -0.138 | 0.0326 and -0.0236 | 0.205 and -0.291 | 0.0851 and -0.421
CCOC(=O)c1ccc(NC(=O)O[C@H]2[C@H](OC(=O)Nc3ccccc3)[C@H](OC(=O)Nc3ccccc3)[C@@H](OC)O[C@@H]2CO)cc1 | 1.45 and 1.74 | 0.968 and 0.673 | 0.873 and 0.902 | -0.285 (inactive) and -0.997 (inactive) | 1.27 and 0.968 | 1.31 and 1.33 | 0.591 and 0.218 | 1.39 and 1.38 | 0.531 and 0.259 | 0.888 and 0.327 | 1.2 and 1.34 | -3.29 and -3.49 | 0.899 and 0.291 | 2 and 2.1 | 0.0672 and 0.407 | 0.0438 and -0.0417 | 0.113 and 0.337 | 0.576 and 0.978 | 1.74 and 1.88 | 1.86 and 2.87
CC(C)OC(=O)C=C1C[C@@H](c2ccccc2)O[C@@H](c2ccccc2)O1 | 0.733 and 1.54 | 0.164 and 0.272 | 0.0614 and 0.847 | 0.0661 (inactive) and 2.56 (inactive) | 1.45 and 1.42 | 1.34 and 1.31 | 0.65 and 0.664 | 1.44 and 1.41 | 0.527 and 0.481 | -0.0632 and 1.05 | 1.48 and 1.45 | -2.1 and -1.36 | 0.826 and 0.795 | 0.056 and 1.23 | -0.147 and -0.505 | 0.166 and 0.0915 | -0.185 and 0.131 | 0.286 and 0.403 | 1.3 and 1.28 | 1.03 and 1.75
CCC[C@@H]1C[C@@]1(CCC)[C@@H](NC(=O)c1ccc(-c2ccccc2)cc1)c1cccc(Cl)c1 | 1.21 and 0.366 | 1.34 and 0.898 | 1.09 and 1.13 | -3.74 (inactive) and -1.69 (inactive) | -0.592 and 0.143 | -0.826 and -0.349 | -0.346 and 0.0087 | -0.46 and -0.339 | -0.0916 and -0.455 | 1.53 and 0.896 | -0.802 and 0.457 | -2.13 and -2.05 | -0.307 and -0.135 | -1.57 and 0.535 | -1.45 and 0.215 | 0.874 and 0.103 | 2.27 and -0.138 | 2.75 and 0.507 | 0.415 and 0.868 | -0.899 and -0.0107
